Screening results as filed in PubChem BioAssay.
Pf Dd2 inh: blocks in vitro growth of P. falciparum Dd2 | P. falciparum Dd2 growth, SYBR Green, 72 h | Potency, µM (top dose mostly 28.9 µM), for the others: top-dose activity, negative = inhibition, most hits filed as inhibitors | 120,000 compounds, 4.3% hits; active = well fitted inhibition curve with a large enough effect;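 note: plate controls were DMSO vehicle for no effect and reference drug for full effect; nearly all actives have a fitted effect of over 65% in size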
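Readout: SYBR Green fluorescence, 485 nm excitation, 535 nm emission, after ~16 h lysis at 37C. Before that, Dd2-infected red cells (2.5% hematocrit) grew 72 h with compound, 29 uM top final concentration.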
Active calls of the source: *; i = inactive; [ ] = another dose, or the depositor's remark. This excerpt belongs to a sample that is enriched for hits. Potency is the fitted concentration of half-maximal effect.

SMILES	Pf Dd2 inh
COc1ccc(CC(=O)NCc2ccc3c(c2)CCN3C(=O)c2cccc(C)c2)cc1	i
COc1cccc(CN2CCCC(C(=O)NCc3ccncc3)CCNC(=O)CC2)c1 (stereo not given)	-5.0%
CCOC(=O)c1cccc(NC(=O)CCn2nc(C)c3c(C)n(-c4ccccc4)nc3c2=O)c1	2.51µM*
CN1CC(=O)N(c2ccc(Cl)cc2)Cc2c1ncnc2N1CCC(c2ccccc2)CC1	-10.3%
CC(=O)N1CCC(NC2(Cc3cc(CN(C)C)on3)COC2)CC1	15.1%[44.1 µM]
COc1ccc(C(=O)NCC2CCN(c3cnn(C)c(=O)c3)C2)c(OC)n1 (stereo not given)	-2.8%
Cc1ccc(Cl)cc1NC(=O)c1oc2ccc(S(=O)(=O)N3CCCCCC3)cc2c1C	5.5%
Cc1ccccc1-c1cc(-c2c(C)noc2C)c2cncn2c1	3.16µM*
CCOc1ccc(-c2cc(C(=O)N3CCN(c4cccc(C)c4)C(C)C3)c3ccccc3n2)cc1 (stereo not given)	-28.6%
Cc1ccc(C)c(N2CCN(C(=O)c3cnn(C(C)(C)C)c3C3CCN(C(=O)OC(C)(C)C)CC3)CC2)c1	8.91µM*
Cc1ccc(CNC(=O)C2(Cc3ccccc3)CCCCC(=O)N2)cc1 (stereo not given)	-19.2%
CC(C)Oc1cccc(-c2n[nH]c3c2CC(=O)N(CCOc2ccccc2)C3)c1	8.91µM*
COC(=O)c1cn([C@H]2CO[C@H]3[C@@H]2OC[C@@H]3NCCCc2ccccc2)nn1	3.7%[44.1 µM]
CN1CCCCCC(O)c2cc(C(=O)NCCc3c[nH]c4ccccc34)ccc21 (stereo not given)	12.6µM*
c1cncc(-c2ccnc(NCC(c3cccnc3)N3CCCCC3)n2)c1 (stereo not given)	-13.4%
CN(C)c1ccc(C(=O)N2CCC[C@H]2c2nc(-c3ccc(F)cc3)no2)cc1	-10.2%
Cc1cccnc1CN1C[C@@H](F)[C@@H](OCc2nc3ccc(F)cc3[nH]2)C1	i
Cc1ccc(NC(=O)CSc2nc3n[nH]c(C)c3c(=N)n2-c2ccccc2C)cc1C	8.91µM*
CCOc1ccccc1NC(=O)c1c(NCc2ccc(OC)c(OC)c2OC)sc2c1CCC(C)C2 (stereo not given)	i
Cc1ccc(CCNC(=O)C2CCCN(c3nnc(C)c4c(C)n(-c5ccccc5)nc34)C2)cc1 (stereo not given)	52.7%[5.79 µM]
CCN1CCN(C(=O)C2CCCN(Cc3cccnc3)CCC(=O)NCC2)CC1 (stereo not given)	9.2%
CC1=C[C@@H](CN2CCN(c3ccccc3)CC2)[C@H](C(C)C)C[C@H]1Cc1nnc(-c2cncn2C)o1	3.98µM*
O=C(c1ccnc(CC2CC(=O)N(c3ccccc3)C2)c1)N1CCCCC1 (stereo not given)	-10.5%
Cc1cccc(N2CCN(C(=O)c3ccc4c(c3)N(Cc3cccc(Cl)c3)C(=O)c3ccccc3S4=O)CC2)c1C (stereo not given)	-7.5%
CC(=O)Nc1ccc(CN[C@@H]2CO[C@H](CNS(C)(=O)=O)[C@H]2O)cc1	-0.9%[44.1 µM]
SMILES	Pf Dd2 inh
O=C1NC2(CCCN(C(=O)c3ccccc3F)C2)COc2ccccc21 (stereo not given)	-22.3%
CCN(Cc1ccccc1)C(=O)CN1CCCc2nc(C3CC3)ncc2C1=O	0.7%
Cc1c(C(=O)N(C)Cc2cc(-c3ccccc3)no2)oc2c(F)cccc12	-8.1%
Cc1cccc(C)c1NC(=O)Nc1csc2c1CCCC2	-15.7%
CCCN(CC1CCOC1)S(=O)(=O)c1ccc2c(c1)OCCO2 (stereo not given)	20.2%[5.79 µM]
CCc1ccc(Nc2nc(-c3ccccc3F)no2)cc1	i
Cc1nn(C)cc1CN1C[C@@H](COCC(N)=O)[C@H](c2ccncc2)C1	-7.2%
O=C1CCC2(CCNCC2)CN1CCCNc1cccnc1	7.8%
COc1ccc(-c2cn3c(n2)CO[C@@H](CNC2CCCCC2)C3)cc1	i
O=C(Cc1ccc(Cl)cc1)N1CCC(n2cc(-c3nc(-c4ccccc4)no3)nn2)CC1	2µM*
O[C@@H]1C[C@@H](c2nc(-c3cccnc3)no2)N(CC2CC2)C1	-6.6%[44.1 µM]
Cc1ccc(CN2C(=O)NC3(CCN(C(=O)c4ccccn4)CC3)C2=O)cc1	15.5%
COc1ccc(C(=O)NCCn2ccn3nc(-c4ccc(F)cc4)cc3c2=O)cn1	-3.1%
CCn1c2ccccc2c2cc(CN3CCN(Cc4cc(OC)c(O)c(OC)c4)CC3)ccc21	11.2µM*
COc1ccc(CCN(Cc2ccccn2)C(=O)[C@H]2CCC[C@H](O)C2)cc1	-12.9%
Cc1ccccc1N(C)C1CN(Cc2cccnc2)C1	12.6µM*
C[C@]1(CO)[C@H]2Cc3sc(NC(=O)c4ccc(F)cc4)nc3[C@@H](CC(=O)NC3CCCCC3)[C@]2(C)CC[C@H]1O	-10.0%
O=C(N[C@@H]1COCC[C@@H]1OCc1ccccn1)c1n[nH]c2c1CCC2	7.7%
Cc1ccc(S(=O)(=O)N2CCN(C3CCN(CCC(C)C)C3=O)CC2)cc1Cl (stereo not given)	3.98µM*
COc1cccc(-c2nn3c(=O)cc(CN4CCN(C(=O)COc5ccccc5C)CC4)nc3s2)c1	11.2µM*
COc1ccc(C)cc1NC(=O)CC1CCCN(c2cnn(CC3CC3)c(=O)c2)C1 (stereo not given)	i
Cc1ccc(OCC(=O)N2[C@@H]3CC[C@H]2CC(NC(=O)c2ccncc2)C3)cc1 (stereo not given in full)	i
CSCC(=O)N[C@H]1CCN2C(=O)N(c3cccc(SC)c3)C(=O)[C@@H]2C1	-9.2%[44.1 µM]
O=C(c1cccc(F)c1)N1CCCC(Nc2ccc(F)cc2)C1 (stereo not given)	-5.1%
Cc1ccc(NS(=O)(=O)c2ccc3[nH]c4c(c3c2)CCCCCC4)cc1	i
SMILES	Pf Dd2 inh
COc1ccc(CCCC(=O)N2CCC3(CCCNC3)C2)cc1 (stereo not given)	-7.6%
Cn1cccc1C(=O)NC1CCCN(c2cc(-c3ccc(Cl)cc3)[nH]n2)C1 (stereo not given)	-6.8%
O=C(CCC1CCCC1)NC1CCN(c2cn[nH]c(=O)c2)CC1	0.5%
Cc1sc2ccn(C)c(=O)c2c1C(=O)NCc1cccc(Br)c1	i
CC(C)S(=O)(=O)N1CCC(Oc2ncccc2C(=O)N(C)C)C1 (stereo not given)	5.7%
Cn1ccc2c(C(=O)NCc3cccnc3)nc(-c3cccnc3)cc21	25.7%[44.1 µM]
C[C@]1(CO)C2CC[C@@H](O)[C@@H](CC(=O)NCc3cccs3)[C@]2(C)CC[C@H]1OC(=O)NC1CCCCC1 (stereo not given in full)	11.2µM*
CSCc1ccc(C(=O)N2CCN(c3ccc(C)cc3)C(=O)C2)o1	-24.8%
COc1ccc(CNC(=O)Nc2cn(CC(C)C)c(=O)c3ccccc23)c(OC)c1	i
CC(C)N1C[C@H](C(=O)NCCCc2ccccc2)[C@H](C(=O)O)C1	-3.4%
CS(=O)(=O)N1CCCC(C(=O)NCc2ccccn2)CCNC(=O)CC1 (stereo not given)	23.5%
CCn1cc(-c2ccncc2)cc1C(=O)N1CCOCC1	-3.6%
COc1cccc(CC(=O)NCC2Cn3cccc3C(=O)N2C)c1 (stereo not given)	1.1%
CN1c2cc(C(=O)Nc3cccc(Br)c3)ccc2C(=O)N2CCCCC21 (stereo not given)	-11.1%
CN1C(=O)C(c2ccccc2)CC12CCN(Cc1ccc(F)cc1F)CC2 (stereo not given)	-19.2%
Cc1cccc(S(=O)(=O)c2cn(C)c3cc(N4CCC(C)CC4)c(F)cc3c2=O)c1	29.3%
CCOC(=O)c1sc(NC(=O)c2nc3nc(C)cc(C(F)F)n3n2)c(C(=O)OC)c1C	-31.8%
CCN(CC)CCSc1nnc2c3cc(F)ccc3n(CC)c2n1	-15.3%
O=C(CCCCCn1c(=O)[nH]c2ccccc2c1=O)NCc1ccc(Cl)cc1	i
Cc1ccc(C)c(CCNC(=O)[C@H]2CNC[C@H](C(=O)N3CCOCC3)C2)c1	-4.1%
CCOC(=O)c1ccc(NC(=O)c2c(NCc3sccc3C)sc3c2CCCCC3)cc1	10µM*
O=C([C@@H]1C[C@H](F)CN1S(=O)(=O)c1ccccc1F)N1CCc2ccccc2C1	-8.1%
